# Reference: ChEMBL document CHEMBL4513216, “Probing the Open Global Health Chemical Diversity Library for Multistage-Active Starting Points for Next-Generation Antimalarials” (ACS Infect Dis, 2020)
# Among all 69,000 compounds or so, about 8,600 (12%) showed an effect of 50% or more. For the sample, strong results were picked, then their nearest neighbours and some compounds at random.
# Tested on: Plasmodium berghei
# Experiment: Screen against P. berghei liver stage (PbLuc), transformed with Luciferase, at 10uM
# Assay type: functional, HepG2
# Conditions: tested at 10 uM
row,Compound,INHIBITION [%]
1,c1ccc(C[C@H]2CN(C3CCOCC3)CC[C@H]2OCC2CC2)cc1,-54.1
2,Cc1noc(C)c1CS(=O)(=O)Cc1nc(C2CC2)no1,21.6
3,COC(=O)CN(CC1CCOC1)C1CC1 (stereo not drawn),50.5
4,CN(C)c1ncnc2c1CCN(C(=O)c1cccnc1)CC2,20.6
5,CC(=O)Nc1nc(C(=O)N2CCCC2c2noc(C(C)C)n2)cs1 (stereo not drawn),40.9
6,Cc1cccc(CN2CCN(c3ncnc4[nH]cnc34)CC2CCO)n1 (stereo not drawn),47.2
7,CCCC(C(=O)NCCc1nc(C)cs1)N(C)C (stereo not drawn),26
8,CC(Cn1cncn1)NCCN1CCc2ccccc2C1 (stereo not drawn),45.1
9,CSc1ccc(CN(C(=O)c2cc(C)[nH]c(=O)c2)C2CC2)cc1,50.8
10,O=C(Nc1ccccc1)N1C2CCC(O)(CC2)C1CO (stereo not drawn),44.9
11,CCN1CCCC1(C)c1nc(C)cc(N)n1 (stereo not drawn),-2.09
12,CCN(C)C1COC2(CCN(C(=O)c3ccc4[nH]ccc4c3)CC2)C1 (stereo not drawn),-12.2
13,Cc1nccc(N[C@H]2CN(C(=O)C3(C#N)CCOCC3)C[C@@H]2C(C)C)n1,-5.1
14,O=C(c1ccccc1)N1CCO[C@@H]2CN(c3ncccn3)C[C@@H]2C1,48.2
15,Cc1ccc(C(=O)N2CCC3(CC2)CC(N2CCOCC2)C3)cc1,55.7
16,CCN(C)C[C@@H]1CN(S(=O)(=O)c2ccc(OC)cc2)C[C@@H]1CO,39.4
17,CN(Cc1cccnc1)C1CC2(CCN(C(=O)c3cnccn3)CC2)C1,21.7
18,CCN(C(=O)COc1nc(C(C)(C)C)no1)C1CC1,-1.75
19,Cc1nn(CCc2nnc(NCC(C)C)s2)c(C)c1Br,7.38
20,COc1cc(N2CC[C@@H](OC)[C@@H]2Cc2cnn(C)c2)ncn1,23.5
21,CC(O)CN1CCN(C(=O)c2ccn(-c3ccccc3Cl)n2)CC1 (stereo not drawn),-12.2
22,O=C(c1cscn1)N1CCc2ncnc(-c3cccnc3)c2CC1,23.6
23,Cc1nc(CN2CCCC(NCc3nc4ccccc4s3)C2)no1 (stereo not drawn),29.2
24,Clc1cccnc1OC1CCNCC1,28.6
25,CC(C)[C@H](NS(C)(=O)=O)C(=O)NCc1cc(-c2ccco2)nn1C,54.5
26,Cn1cnnc1CN1CCC2(CCCN(C3CCCC3)C2=O)C1 (stereo not drawn),-15.6

row,Compound,INHIBITION [%]
1,COc1ccccc1OCC(=O)NS(=O)(=O)c1ccc(Cl)s1,31.3
2,NC(=O)N1CCCN(C2CCCCc3ccccc32)CC1 (stereo not drawn),13.7
3,CCN(CC)C(=O)CCCNC(=O)c1csc(NC2CC2)n1,28
4,O=C(COCc1ccccc1Cl)N1CCN(c2ccc(Br)cn2)CC1,60.3
5,Cc1cccc(CN2C[C@@H]3COC[C@]3(CNC(=O)N3CCCC3)C2)n1,21
6,Cc1cc(CC(C)Nc2ncc(C)c(N(C)C)n2)[nH]n1 (stereo not drawn),63.7
7,Cc1cnc(N2CC[C@H]3[C@@H]2CCC(=O)N3c2cccnc2)nc1,37.1
8,CNS(=O)(=O)c1cccc(C(C)NCc2ccccc2)c1 (stereo not drawn),11.8
9,Cc1cc(-c2nn(C)c(Cl)c2CN2CC[C@H](CO)[C@@H](O)C2)no1,36.7
10,Cc1cc(OC(F)F)c(C(=O)N2CCN(C3CC3)CC2)s1,-3.47
11,Cc1ccc(F)c(S(=O)(=O)Nc2cn(C)cc(Br)c2=O)c1,8.53
12,CSc1cccc(CN(C)C(=O)Cn2ncc(N3CCCC3)cc2=O)c1,25.1
13,CC(O)CN1CCN(C(=O)c2cnn(-c3ccc(Cl)cc3)c2)CC1 (stereo not drawn),16.6
14,CCCC(NC(=O)NCc1cccc(N(C)C)n1)c1ccccn1 (stereo not drawn),58.5
15,c1ccc(-c2nc(CN3CCCC(Cn4cncn4)C3)cs2)cc1 (stereo not drawn),-7.35
16,COCCN1CCC(CNC(=O)C2(c3ccc(F)cc3)CCC2)CC1,8.64
17,CC(c1cccc(Cl)c1)N(C)Cc1nc2c(cnn2C)c(=O)[nH]1 (stereo not drawn),15.32
18,CCOc1ccc(NC(=O)N2CCOC(C(N)=O)C2)cc1Cl (stereo not drawn),-16.9
19,CNc1oc(-c2ccc(OC)c(S(=O)(=O)N(C)C)c2)nc1C#N,8.46
20,COc1ccc(N2CCN(Cc3nc(CSC)no3)C(C)C2=O)cc1 (stereo not drawn),-0.55
21,CN(C)C(=O)COc1ccccc1CN1CCOC2(CCCC2)C1,7.58
22,CN1CC(=O)N(c2ccsc2)CC12CCN(S(=O)(=O)C1CC1)C2 (stereo not drawn),-6.23
23,Cn1nnnc1SCCNC1CCN(c2ccc3c(c2)OCO3)CC1,65
24,O=c1[nH]nc(CCCN2CCOCC2)n1-c1ccc(F)cc1F,39.4
25,Cc1ccc(CN2CCC3(CC2)C(=O)N(C)c2ccccc23)s1,31.8
26,O=C(Nc1ccccc1)c1cccc(S(=O)(=O)NC[C@@H]2C[C@H](F)CN2)c1,60.2

row,Compound,INHIBITION [%]
1,CC(C)N(Cc1ccc(C#N)cc1)C(=O)NCCNc1ncccn1,55.1
2,CC(=O)c1cccc(NC(=O)NCCc2nnc[nH]2)c1,66.5
3,O=C(NC1CC1)[C@H]1C[C@@H]2CCN(CCc3ccccc3)C[C@H]2O1,44.4
4,Cc1ccc(C(C)NC(=O)CCc2cnn(C)c2)cc1F (stereo not drawn),33
5,Cn1c(C(N)=O)cc2c1CN(C(=O)C1CC(=O)N(C(C)(C)C)C1)CC2 (stereo not drawn),48
6,Cc1cc(Nc2cnccn2)cc(C2CCCNC2)n1 (stereo not drawn),19.5
7,CCCc1nc(C)c(CNc2nc(C)nc3oc(C)nc23)s1,48.9
8,O=C1CCN(CCCS(=O)(=O)c2ccc(Cl)cc2)CCN1,20.6
9,Cc1cc(-c2cnc(N3CCNC(=O)C3)nc2-c2ccncc2)on1,50.8
10,CC(C)COc1cncc(NCC(O)c2ccco2)n1 (stereo not drawn),20.8
11,CCC(Nc1cccc(OC)c1)C(=O)NCc1ccc2[nH]c(=O)[nH]c2c1 (stereo not drawn),-0.27
12,c1cncc(CN2CCC(c3ccc4c(c3)OCO4)CC2)c1,6.4
13,COCC(=O)NC(C)c1sc(-c2ccccc2F)nc1C (stereo not drawn),84.2
14,CN(C)C(=O)c1cn2cc(-c3cccc(Cl)c3)n(CC3CC3)c(=O)c2n1,17.8
15,Cc1ccc(N2CCO[C@H]3CN(Cc4cnn(C)c4)C[C@H]32)nn1,25.6
16,O=C(C[C@@H]1COC[C@H]2CN(C3CCCC3)C[C@@H]12)N1CCCCO1,57.1
17,CCc1nc(CN2CCN(C(=O)c3cc(C)no3)CC2)cs1,-35.7
18,CCn1cc(CN2CCCN(C(=O)C3(C)CCOCC3)CC2)cn1,55.4
19,CCCC(O)CN1CC(C)(C)CN(C(=O)c2ccc(SC)cc2)CC1=O (stereo not drawn),43.4
20,O=C(NCCO)Nc1c(F)cc(F)cc1-c1ccccc1,33
21,C=Cn1ncc(CN2C[C@@H]3CCCN3C[C@@H]2CCSC)c1C,30.8
22,Cc1cnc(-c2nc(NC3CCCC3)ncc2-c2onc(C)c2C)cn1,-29.8
23,CN1CCCC1c1ccnc2nccn12 (stereo not drawn),19.9
24,CN(C)S(=O)(=O)N1CC[C@]2(C[C@@H](Oc3ncccc3F)CO2)C1,10.1
25,Cc1cccc(S(=O)(=O)NC(=O)CN(C)Cc2ccccc2)c1,55.1
26,CN(C)C(=O)C1OC2(CCN(C(=O)N(C)C)CC2)c2ccccc21 (stereo not drawn),14.1

row,Compound,INHIBITION [%]
1,CCN(CC)S(=O)(=O)NCC1COc2ccccc2O1 (stereo not drawn),36.9
2,Cc1nnc(CSCc2ccc(OCC(F)(F)F)nc2)o1,56
3,Cc1sc2nc(CCN)nc(N3CCN(S(C)(=O)=O)CC3)c2c1C,67.5
4,COCCN1C2(CCN(CC3CC3)C2)c2ccccc2S1(=O)=O (stereo not drawn),-54.9
5,COCC(=O)NC1CC2(CCN(Cc3ccco3)CC2)c2ccccc21 (stereo not drawn),32.4
6,Cc1cc(CCC2CN(CC3(O)CCCCC3)CCO2)ncn1 (stereo not drawn),-3.02
7,Cc1ccnn1CCCNC(=O)C1CCN(S(C)(=O)=O)CC1,77.7
8,Cc1cnn(CC2CN(Cc3ccc(C(N)=O)cc3)CCO2)c1 (stereo not drawn),37.4
9,CCC(CN1CCCC1)NC(=O)C1(c2cccc(F)c2)CC1 (stereo not drawn),53.65
10,OC(CNC1CCOCC1)c1cccc(OCc2ccccc2)c1 (stereo not drawn),46.1
11,COc1ccc(NC(=O)NCc2ccnc(N(C)C)c2)cn1,-15.1
12,Cc1ccccc1C(=O)N1C[C@@H]2CCN(c3cccnc3)C[C@@H]2C1,68.4
13,Cc1cccc(C(=O)N2CCCCC2c2nc(C)cs2)n1 (stereo not drawn),-21.9
14,NC1CCC(NC(=O)c2ccc3nc(-c4ccc(F)cc4)cn3c2)CC1 (stereo not drawn),24.7
15,COc1ccc(CN2CCCN(C(=O)C(C)n3ccnc3)CC2)cc1 (stereo not drawn),18.55
16,Cc1csc(N2CCN(C(=O)C3(C#N)CCCCC3)CC2)n1,24.635
17,CN(C(=O)NCc1nccn1CCc1ccccc1)C1CCC1,-4.63
18,COc1cc(CN2CCCCCC2c2cccs2)cc(OC)c1OC (stereo not drawn),29.3
19,COc1ccc(C(NCc2ccc(C#N)cc2)C2CC2)cc1 (stereo not drawn),-22.3
20,N#Cc1ccc(CNc2ncc(C#N)cc2Cl)cc1,20.1
21,CC(C)(C)C(=O)N1CCC(c2noc(C3CCC(=O)N3)n2)CC1 (stereo not drawn),-17.9
22,CNCC[C@H]1CC(C)(C)Oc2ccc(OC)cc21,42.6
23,CN1CCOC[C@H]1c1nc(-c2cccc(F)c2)c[nH]1,9.51
24,CC(C)N(CC(N)=O)C(=O)CCC(=O)c1ccc(F)cc1F,23.7
25,Nc1cc(CCC2CN(Cc3ccc4c(c3)OCCO4)CCO2)ccn1 (stereo not drawn),69.3
